High-throughput results: PubChem, ICCB-Longwood Screening Facility, Harvard Medical School
The list is not random: actives were taken first. Their share in the collection is about 1.5%.
PV pol inh = poliovirus RNA polymerase inhibition; P03300; poliovirus polymerase elongation, fluorescence polarization; active compounds read low; % elongation, % (compound at 16.7 µg/mL); 150,000 compounds, 0.66% hits; AID 588519; in the data active = % elongation below about 90%
AID504770 = growth inhibitors of E. coli YBA685 in a screen for V. cholerae RctB (chromosome II replication) inhibitors. E. coli YBA685 rctB-dependent plasmid, OD600 growth, 3 h; active compounds read low. z-score (test concentration not listed). AID 504770. 130,000 compounds, 0.27% hits; in the data active = z-score below about -2, passing the limit was not always enough
Mtb MbtI inh = inhibitors of Mycobacterium tuberculosis siderophore enzyme MbtI | P9WFX0 | purified MbtI enzyme, fluorescence intensity read-out | inhibition, % (no concentration beside the values) | 100,000 compounds, 0.89% hits | AID 493033; in the data active = inhibition mostly above about 56%, no sharp cut-off; inactive = mostly below about 77%
Target sequence (P9WFX0 whole entry, looked up): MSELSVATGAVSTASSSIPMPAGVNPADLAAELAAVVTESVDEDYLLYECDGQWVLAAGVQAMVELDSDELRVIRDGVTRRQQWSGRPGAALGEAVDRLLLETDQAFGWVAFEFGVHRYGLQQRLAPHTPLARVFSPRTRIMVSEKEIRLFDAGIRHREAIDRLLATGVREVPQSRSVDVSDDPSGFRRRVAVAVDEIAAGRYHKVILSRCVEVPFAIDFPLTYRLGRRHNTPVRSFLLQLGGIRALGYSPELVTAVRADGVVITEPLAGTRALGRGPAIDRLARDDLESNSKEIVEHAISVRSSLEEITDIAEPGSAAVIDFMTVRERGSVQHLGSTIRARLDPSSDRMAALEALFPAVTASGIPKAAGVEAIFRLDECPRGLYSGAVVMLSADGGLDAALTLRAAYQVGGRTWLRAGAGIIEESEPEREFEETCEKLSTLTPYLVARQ
Mtb MenB inh = inhibitors of Mycobacterium tuberculosis MenB enzyme | P9WNP5 | MenB enzyme assay, absorbance read-out | inhibition, % (concentration not given with the values) | 100,000 compounds, 0.43% hits; in the data active = inhibition above about 21%, passing the limit was not always enough
The depositor's hits bear a star; / = no result given.

SMILES	PV pol inh	AID504770	Mtb MbtI inh	Mtb MenB inh
CCCOc1ccc(C(=O)CCN(C)C)cc1	97.0	-0.85	59.0*	-57.2
Cc1ccsc1C=Nc1ccc(OC(F)(F)F)cc1	102.0	-0.3	-10.4	/
CC(NC(=O)Cn1[nH]c(=O)c2ccccc2c1=O)c1ccc(-n2ccnc2)cc1 (centres undefined)	97.0	-0.3	-3.5	-9.1
CC1(C)COC(CC(=O)c2ccc(Cl)cc2)=N1	/	-0.4	9.2	-19.0
N/C(=N\OC(=O)c1ccc(Br)o1)c1ccncc1	105.0	-2.4*	6.8	-0.5
CC(CNS(=O)(=O)c1ccccc1)(c1ccccc1)N1CCCCC1 (centres undefined)	100.0	-4.1*	-8.8	/
O=C1C2CCCCC2=NN1c1ccccc1 (centres undefined)	101.0	-1.5	70.5*	-17.6
COc1ccc(/C=N/n2cn[nH]c2=S)cc1OC	104.0	-1.15	-13.1	-26.7
CCOc1ccc(NC(=O)Cn2c(=O)n(CC(=O)NCCc3ccccc3)c(=O)c3sccc32)cc1	81.0*	/	/	/
CN(C)CCC(=O)c1ccc(Br)cc1	102.0	-0.8	69.0*	-6.4
NC(=S)N/N=C/c1ccc(N2CCOCC2)s1	81.0	0.25	89.1*	-265.7
O=C1CSc2nnc(-c3ccccc3)n21	54.0*	0.3	0.0	8.7
CC1(C)CC(=O)C2=C(C1)N(CC(=O)O)C1=C(C(=O)CC(C)(C)C1)C2c1ccccc1	100.0	-0.7	33.9	-226.2
CCC1CCCCN1C(=O)c1cc2ccccc2oc1=O (centres undefined)	59.0*	-0.85	/	-7.5
CCOc1ccc(C(=O)c2ccccc2C(=O)O)cc1OCC	47.0*	1.75	8.9	6.4
Clc1nc(Cl)nc(NNc2nc(Cl)nc(Cl)n2)n1	100.0	0.2	-10.2	33.9*
Nc1ccccc1SCc1ccc2nonc2c1	/	-1.6	/	/
O=C1OCCN1/N=C/c1ccc([N+](=O)[O-])o1	98.0	-4.35*	8.3	1.7
COc1ccc(C)cc1NC(=O)CCC(=O)c1ccc2c(c1)OCCCO2	140.0	3	-14.1	-30.9
O=C(Nc1ccccc1)N(Cc1nnc2n1CCCCC2)c1ccc(I)cc1	90.0*	2.05	/	-6.8
C[C@H]1COc2c(N3CCN(C)CC3)c(F)cc3c(=O)c(C(=O)O)cn1c23	102.0	-4.4*	-50.9	-7.5
CC(C)Nc1nn(CN2CCN(C(=O)c3ccccc3)CC2)c(=S)s1	91.0	-0.5	76.8*	-3.3
CCn1c(CS(=O)(=O)c2cc(C)ccc2C)nc2cc(C(=O)O)ccc21	81.0*	-0.55	-11.2	1.3
NN1C(=O)c2ccccc2NC1C1CC=CCC1 (centres undefined)	103.0	1.45	-47.0	-32.2
Cc1c(C(=O)N2CCCC2)oc2c1-c1nn(CC(=O)NCCCOC(C)C)cc1CC2	47.0*	/	/	/
SMILES	PV pol inh	AID504770	Mtb MbtI inh	Mtb MenB inh
Nc1sc(=S)nc2ccccc12	97.0	-0.35	51.8*	-98.8
O=C1c2ccccc2C(=O)C1(O)N1CCOCC1	34.0*	0	1.6	18.8
C/C(=N\NC(=S)Nc1ccccc1C)c1ccc(O)cc1	75.0*	0.45	93.4	-59.4
CCOC(=O)c1[nH]c(CSc2cccc[n+]2[O-])c(C(=O)OCC)c1C	66.0*	-1.25	36.5	-30.0
CNC(=O)CN(c1ccccc1)S(=O)(=O)c1ccc(OC)cc1	98.0	0.5	-8.8	0.4
Cc1nn(-c2ccccc2)cc1/C=N/n1c(-c2ccncc2)n[nH]c1=S	103.0	-0.45	51.4*	-17.6
CCc1ccccc1NC(=O)CN1CCN(Cc2ccccc2C)S1(=O)=O	102.0	-3.45*	2.5	-14.9
COc1ccc(-c2noc(=O)n2CCCC#N)cc1OC	103.0	1.3	0.1	31.1*
Cc1csc(CC(N)=S)n1	102.0	-1.65	98.2*	-55.7
CSc1nc2c(sc(=S)n2-c2ccccc2C)c(=O)n1-c1ccccc1C	97.0	1.15	61.8*	-3.4
CC1=NN(c2ccccc2)C(=O)C1C1C(=O)N(c2ccccc2)N=C1C (centres undefined)	103.0	-0.5	5.2	-2.7
Cc1nnc2c(N3CCCC3)nc3ccc(C(=O)c4ccccc4)cc3n12	103.0	1.9	-8.8	-8.8
Cc1cccn(Cc2c(Cl)cccc2Cl)c1=O	108.0	0.05	11.4	-11.4
COc1ccc(-c2noc(=O)n2Cc2cccc(C)c2)cc1	103.0	0.35	-3.9	11.3
CC(C)CNc1nc(-c2ccccc2)cs1	102.0	-0.8	91.1*	-49.9
O=C(O)c1ccccc1-c1c2cc(Br)c(=O)cc-2oc2[c]([Hg])c(O)c(Br)cc12	70.0	0.05	103.8*	-1.9
CC(C#N)Sc1nnc(-c2cccs2)n1CC1CCCO1 (centres undefined)	99.0	-0.7	-3.4	-43.6
COc1cccc(C2c3c(C)nn(C)c3NC(=O)C2NC(=O)c2ccccc2)c1 (centres undefined)	99.0	-0.25	-4.4	-20.2
Cc1c(-c2nc(-c3ccccc3)no2)nnn1-c1ccc(F)c(Cl)c1	81.0*	/	/	/
N#Cc1ccc(S(=O)(=O)N2CCNCC2)cc1	102.0	-0.1	-2.5	27.3*
C/C(=C\C(=O)c1cccnc1)Nc1ccccc1O	102.0	0.25	26.6	59.8*
N#Cc1cc(-c2ccc(Cl)cc2)no1	104.0	-2.55*	-16.1	-17.6
Cc1noc(C)c1-n1sc(=O)n(CC2CC2)c1=O	93.0	-0.8	99.4*	15.5
O=C(CC(NCc1ccco1)C(=O)O)Nc1cccc(Cl)c1 (centres undefined)	104.0	-0.4	-10.9	0.0
O=C(Cn1cc(SCc2ccc(C(F)(F)F)cc2)c2ccccc21)N1CCCCCC1	115.0	/	/	/
SMILES	PV pol inh	AID504770	Mtb MbtI inh	Mtb MenB inh
CCOC(=O)c1sc(N=NC2=C(O)CCCC2=O)c(C(=O)OCC)c1C	42.0*	0.75	13.7	-39.8
COC(=O)c1c(-c2ccccc2)csc1NC(=O)CCN1CCC(C)CC1	/	-0.25	/	/
c1ccc(OCCN2CCN(c3ccccc3)CC2)cc1	/	-0.25	-1.6	/
Cc1nn2c(nc(N3CCCC3)c3ccccc32)c1C=C1C(=O)N(C)C(=O)N(C)C1=O	105.0	2.3	1.2	14.0
CN=C1S/C(=C\c2ccc(Cl)cc2)C(=O)N1C	88.0*	0.05	5.6	5.9
O=c1c2ccccc2n2c(-c3ccc(F)c(F)c3)nnc2n1CCc1ccccc1	105.0	/	/	/
COC(=O)c1sc(-c2cccs2)cc1NS(=O)(=O)c1ccc(C)cc1	99.0	0.7	27.8	-36.8
CCOC(=O)C1=C(C)OC2(O)c3ccccc3C(=O)C12O (centres undefined)	56.0*	-0.9	-5.9	15.5
O=C(Nc1sc2c(c1C(=O)NCc1ccco1)CCC2)c1cccs1	101.0	0.3	2.4	-5.1
CCCNC(=O)Nc1ccc(Br)cc1F	103.0	-0.65	-17.1	-5.0
CCO/C=C1/C(=O)NC(=O)c2ccccc21	211.0	-2.1	26.4	3.5
Cc1ccccc1NC(=S)N(CCC(C)C)C(C)c1ccncc1 (centres undefined)	103.0	0	-11.6	-12.1
CCN(CC)c1ccc(/C=C(/C#N)C(=O)NC(C)C)o1	77.0	-3.4*	4.5	-162.3
O=C(NN1C(=O)c2ccccc2C1=O)c1ccccc1	100.0	-0.6	/	8.2
CCOC(=O)CCCc1ccc(/C=C/C(=O)O)s1	100.0	-0.55	/	6.2
Cc1cccc(NC(=O)CN(C2=NC3CS(=O)(=O)CC3S2)c2ccccc2)c1 (centres undefined)	99.0	0.7	3.6	-66.4
C=CCOC(=O)c1sc(N2CCCC2=O)c(C(=O)OCC)c1C	102.0	-0.4	7.9	2.9
O=C(COC(=O)c1nc(Cl)ccc1Cl)c1ccc2[nH]c(=O)[nH]c2c1	38.0*	0.2	-6.0	-8.4
CCN(CCC#N)c1ccc(/C=C(\C#N)C(=O)NC(C)C)c(C)c1	125.0	0.8	18.1	-494.5
